The structures appear in SMILES notation.

Holding throughout (type): functional
Assay [1] concerns the target Solute carrier family 2, facilitated glucose transporter member 1 (Homo sapiens) (UniProt P11166). The assay can be described thus: ST_JUDE_LEISH: Cytotoxicity at 2uM final concentration against transgenic Leishmania Mexicana promastigotes LmGLUT1 that are glucose transport deficient and complemented with the human glucose transporter GLUT1. Activity is measured by DNA content using SYBR green in vitro.

In assay [2] the target is Hexose transporter 1 (Plasmodium falciparum) (UniProt O97467). The assay can be described thus: ST_JUDE_LEISH: Cytotoxicity at 2uM final concentration against transgenic Leishmania Mexicana promastigotes LmPfHT that are glucose transport deficient and complemented with the Plasmodium falciparum hexose transporter. Activity is measured by DNA content using SYBR green in vitro.

The target of assay [3] is Glucose transporter (Leishmania mexicana) (UniProt O61059). The assay can be described thus: ST_JUDE_LEISH: Cytotoxicity at 2uM final concentration against transgenic Leishmania Mexicana promastigotes LmGT2 that are glucose transport deficient and complemented with the L. Mexicana glucose transporter 2. Activity is measured by DNA content using SYBR green in vitro.

Solute carrier family 2, facilitated glucose transporter member 1 (Homo sapiens), sequence (P11166 whole entry): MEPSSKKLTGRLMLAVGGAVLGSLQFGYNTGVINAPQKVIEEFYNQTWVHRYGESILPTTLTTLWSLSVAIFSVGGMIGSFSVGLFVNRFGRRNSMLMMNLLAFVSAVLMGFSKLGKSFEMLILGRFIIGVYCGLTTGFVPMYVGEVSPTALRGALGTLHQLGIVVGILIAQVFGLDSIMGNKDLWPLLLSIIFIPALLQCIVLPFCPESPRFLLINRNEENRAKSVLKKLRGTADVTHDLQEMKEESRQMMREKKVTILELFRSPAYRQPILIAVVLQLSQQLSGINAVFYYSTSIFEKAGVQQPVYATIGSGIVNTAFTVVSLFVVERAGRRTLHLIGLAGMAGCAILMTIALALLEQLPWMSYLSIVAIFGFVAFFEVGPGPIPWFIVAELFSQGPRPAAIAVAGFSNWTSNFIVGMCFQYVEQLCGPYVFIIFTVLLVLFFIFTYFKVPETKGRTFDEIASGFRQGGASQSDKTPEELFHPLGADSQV

Turning to `c1cncc(CNc2ncc(-c3ccsc3)c(-c3nccs3)n2)c1`, the inhibition in assay [1] amounted to 5.96%; in assay [2], 8.95%; in assay [3], 7.02%.
The like results for `CCCCCCCN1CC[C@@H](CCCc2ccnc3ccc(OCCCCN/C(N)=N/O)cc23)[C@@H](CC)C1` were, in that order, 4.19%, 2.68% and 2.04%.
The corresponding values for `N=C(NCCc1ccccc1Cl)c1ccc2ccccc2c1` are -1.42%, -1.63% and -2.06%.
On to `CN=C(NC)c1cccc(NC(=O)C=Cc2ccc(C=CC(=O)Nc3cccc(C(=NC)NC)c3)cc2)c1`, for which the inhibition is 0.52% in assay [1], 2.48% in assay [2] and -0.11% in assay [3].
The corresponding values for `CC(C)(CNC(=O)[C@@H]1CCCCN1)c1nc(-c2ccc(Cl)c(O)c2)c(-c2ccncc2)[nH]1` are 2.07%, 2.19% and 1.02%.
In the case of `CNCCNCc1ccc(-c2cccc(-c3nc4cc(C(F)(F)F)ccc4[nH]3)c2)cc1`, the values for the inhibition in assay [1], in assay [2] and in assay [3] were 3.52%, 0.66% and 1.45%, respectively.
Consider `COc1ccc(-c2nc(NC(=O)COc3ccc(C(C)=O)cc3)sc2C)cc1`, for which the inhibition is 2.62% in assay [1], 2.48% in assay [2] and 2.69% in assay [3].
`O=C(Nc1cccc(CN2CCN(C(=O)c3ccccc3)CC2)c1)c1ccco1`: the inhibition in assay [1] turned out to be 3.67%; in assay [2], 3.78%; in assay [3], 7.1%.
Consider `O=C(Nc1ccc(-c2ccccc2)c(OCCN2CCNCC2)c1)c1ccc(-c2ccc(Cl)cc2)cc1`, for which the inhibition in assay [1] was found to be 3.89%; in assay [2], 5.96%; in assay [3], 3.11%.
The like results for `Cc1ccc2[nH]c(C)cc(=NN=Cc3ccccc3F)c2c1` were, in that order, 13.5%, 12.6% and 8.78%.
For `O=C(NCCCCCN1CCCN(C(=O)Nc2ccc(Cl)c(C(F)(F)F)c2)CC1)C1CC1c1ccc(Cl)c(Cl)c1` (centres undefined), the inhibition in assay [1] was 2.42%; in assay [2], 0.79%; in assay [3] it was 0.24%.
For the molecule `CC(C)CNC(=O)c1cncc(-c2cccc(CNC3Cc4ccccc4C3)c2)c1`, the inhibition in assay [1] turned out to be 10.7%; in assay [2], 6.1%; in assay [3] it was 6.4%.
The like results for `c1ccc2c(Nc3ccc(Cc4ccc(Nc5c6ccccc6nc6ccccc56)cc4)cc3)c3ccccc3nc2c1` were, in that order, 6.04%, 6.65% and 2.95%.
In the case of `CN1CCCC(CN2CCN(Cc3ccc(-c4ccc(-c5nc6cc(F)ccc6[nH]5)s4)cc3)CC2)C1` (centres undefined), the inhibition stood at 5.94% in assay [1], 5.97% in assay [2] and 4.47% in assay [3].
On to `CC(Cl)=CCc1c(C)nc2c(ccc3ccccc32)c1O`, for which the inhibition in assay [1] amounted to 4.44%; in assay [2] it was 3.06%; in assay [3], 3.58%.
The like results for `CCCNc1ccc2nccc(CCN3CCC(NCc4ccc5c(c4)NC(=O)CS5)CC3)c2n1` were, in that order, 0.84%, 3.1% and 2.43%.
For the molecule `COc1ccc2c(N/N=C/c3ccc([N+](=O)[O-])cc3)ccnc2c1`, the inhibition was 6.14% in assay [1], 4.33% in assay [2] and 2.7% in assay [3].
The like results for `COc1ccc(CCNCCCCCCNCCc2ccccc2Cl)cc1OC` were, in that order, 1.25%, 0.29% and 1.91%.
The like results for `O=[N+]([O-])c1nc(Br)n(Cc2ccc(Cl)cc2)n1` were, in that order, 3.1%, 3.81% and 4.39%.
The like results for `O=C(Nc1ccccc1Cc1ccccc1)c1ccccc1C(F)(F)F` were, in that order, 6.25%, 1.68% and 2.61%.
On to `COc1ccc2ncc(F)c([C@@H](O)CN3CCC(NCc4cc(C#N)c5c(c4)CCO5)CC3)c2n1`, for which the inhibition in assay [1] worked out at 3.43%; in assay [2], 3.05%; in assay [3], 0.58%.
The corresponding values for `CC(C)COc1ccc(Cl)cc1Cc1ccc(-c2nc3c(F)cccc3[nH]2)o1` are 0.36%, 0.7% and 2.89%.
The corresponding values for `CN1CCC(N2CCN(c3ccc4c(=O)nc(CCc5cccc(F)c5F)n(CC(=O)N(C)Cc5ccc(-c6ccc(C(F)(F)F)cc6)cc5)c4n3)CC2)CC1` are -0.12%, 0.33% and 6.67%.
In the case of `COc1ccc(NC(=O)CCNc2ccnc(NCCc3ccc(F)cc3)n2)cc1`, the inhibition worked out at 2.48% in assay [1], 2.27% in assay [2] and 1.75% in assay [3].
The like results for `COc1ccc(-c2nc3c4ccccc4c4ccc(I)cc4c3[nH]2)cc1` were, in that order, 5.22%, 2.48% and 2.32%.
Regarding `CC1CCC(NCc2ccc3c(CNC4CCC(C)CC4)c(O)ccc3c2O)CC1` (centres undefined), the inhibition in assay [1] was 1.24%; in assay [2], -0.12%; in assay [3] it was -1.56%.
Turning to `COc1cccc(Nc2nccc(NCC(O)c3ccc(C(F)(F)F)cc3)n2)c1` (centres undefined), the inhibition in assay [1] came to 7.45%; in assay [2], 8.55%; in assay [3], 2.75%.
The like results for `O=C(NCCCCN1CC=C(c2ccc3c(c2OCc2ccccc2)CCCC3)CC1)c1ccc(-c2ccc(C(F)(F)F)cc2)cc1` were, in that order, -1.51%, -1.29% and -2.15%.
As for `c1ccc(CN2CCC(NCc3ccccc3-c3ccc(CNC4CCCC4)cc3)CC2)cc1`, the inhibition in assay [1] was determined as 4.61%; in assay [2] it was 3.06%; in assay [3] it was 6.38%.
`Cc1cc(N[C@@H](Cc2ccccc2)C(=O)NCCOc2ccccc2)nc(NCCc2ccccc2)n1`: the results for the inhibition in assay [1], in assay [2] and in assay [3] were 6.59%, 5.86% and 3.92%, respectively.
In the case of `CC(C)=CCN1CCC(C(=O)Nc2ccc(-c3nc4ccccc4[nH]3)cc2)CC1`, the figures for the inhibition in assay [1], in assay [2] and in assay [3] were 5.64%, 5.1% and 6.97%, respectively.
The corresponding values for `Ic1cc(Nc2ncnc3ccsc23)ccc1OCc1ccccc1` are 0.8%, 0.85% and 0.81%.
`Oc1c(CN2CCC(Cc3ccccc3)CC2)cc(Cl)c2cccnc12`: the inhibition in assay [1] came to 13.5%; in assay [2], 14%; in assay [3], 9.31%.
The corresponding values for `COc1ccc(-c2cnc(N)c(-c3ccc(O)c(OC)c3)c2)cn1` are 0.58%, 0.38% and 1.13%.
As for `Cc1cc(N[C@@H](Cc2ccccc2)C(=O)NCCc2ccccc2)nc(NCCOc2ccccc2)n1`, the inhibition was found to be 5.12% in assay [1], 5.84% in assay [2] and 2.55% in assay [3].
The corresponding values for `CCCCCCCCc1c(C)[nH]c(C)c(Cl)c1=O` are 0.5%, 0.28% and -0.99%.
For `c1cc(CNCC2CCCO2)cc(-c2csc(-c3nc4ccccc4[nH]3)c2)c1` (centres undefined), the results for the inhibition in assay [1], in assay [2] and in assay [3] were -1.5%, 2.45% and 2.04%, respectively.
In the case of `Cc1ccc(CNC(=O)[C@H](Cc2ccccc2)Nc2cc(C)nc(Nc3ccccc3)n2)cc1`, the inhibition in assay [1] was 7.2%; in assay [2], 6.84%; in assay [3], 4.59%.
The corresponding values for `CCCc1cc(N2CCC(N3CCCC3)CC2)nc(Nc2ccc(OC)cc2)n1` are 1.06%, 2.18% and 0.63%.
In the case of `CCN1CCC(N(CCCCCCCCc2ccc(C(F)(F)F)cc2)C(=O)Cn2c(CCc3cccc(F)c3F)cc(=O)c3ccccc32)CC1`, the inhibition was determined as 8.91% in assay [1], 9.52% in assay [2] and 4.76% in assay [3].
As to `Nc1nc(N)c2c(Cl)c(N(Cc3ccccc3)Cc3ccccc3)ccc2n1`, the inhibition in assay [1] worked out at 23.6%; in assay [2], 23.5%; in assay [3], 7.75%.
As to `CC1(C)[C@H]2CC[C@@H](CNc3nc(NCCc4c[nH]cn4)nc(Nc4ccc5c(c4)OCO5)n3)[C@@H]1C2`, the inhibition came to 2.49% in assay [1], 0.99% in assay [2] and 0.68% in assay [3].
On to `COc1cc2c(cc1NS(=O)(=O)c1ccc(OCc3ccc(Br)cc3)cc1)CCN(C1CCC1)CC2`, for which the inhibition was 0.64% in assay [1], -0.8% in assay [2] and -0.51% in assay [3].
As to `Cc1nc(NCCCn2ccnc2)cc(-c2cncc(-c3ccc(OC(F)(F)F)cc3)c2)n1`, the inhibition came out at 5.43% in assay [1], 5.92% in assay [2] and 3.04% in assay [3].
`CCCCOc1ccc(C(=O)C(CCC(CNC(C)(C)C)C(=O)c2ccc(OCCCC)cc2)CNC(C)(C)C)cc1` (centres undefined): the results for the inhibition in assay [1], in assay [2] and in assay [3] were 43.9%, 12.2% and 31.8%, respectively.
The corresponding values for `O=C(Nc1cccc(-c2ccc(CN3CCC(O)CC3)cc2)c1)c1ccc(Cl)cc1` are 2.51%, 3.64% and 1.52%.
The corresponding values for `NC(=O)c1ccc(NCC(=O)Nc2cccc(-c3cccc(-c4nc5ccccc5[nH]4)c3)c2)cc1` are 2.82%, 4.21% and 0.95%.
The corresponding values for `CN1CCCC(CN2CCN(Cc3ccc(-c4ccc(-c5nc6cc(F)ccc6[nH]5)cc4)cc3)CC2)C1` (centres undefined) are 2.18%, 4.45% and 2.38%.

The record behind these values is ChEMBL document CHEMBL3433997, “St. Jude Leishmania screening dataset” (2016).
